High-throughput results as filed in PubChem BioAssay.
An excerpt weighted towards active compounds, which were near 9.3% of everything screened.
FMDV antiviral: High Throughput Screening for Foot and Mouth Disease Virus Antivirals | FMDV antiviral cell-based qHTS | Potency, µM (highest dose often 57.9 µM), inactives show top-dose activity change, negative = inhibition, most hits filed as inhibitors | 410,000 compounds, 1.2% hits; calls by dose curve; tested in HEK293T cells; note: read-out not given here; potency is the fitted concentration of half-maximal effect; nearly all actives have a fitted effect of over 45% in size
HCV inhibitor: qHTS Assay for Inhibitors of Hepatitis C Virus (HCV); Huh7.5.1 HCVcc-Cre infection, luciferase reporter, 44 h; 340,000 compounds, 3.4% hits; Potency, µM (titrated, usually from 41.8 µM), for the others: top-dose activity change, negative = inhibition, actives largely listed as inhibitors; note: potency is the fitted concentration of half-maximal effect
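A cell-based infection assay in which seeded cells (1,000 per well) receive test compound after 4 h, are inoculated with HCVcc-Cre at approximately 0.5 moi, and are incubated 44 h before luminescence detection.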
VACV mCherry inh: qHTS for Stage-Specific Inhibitors of Vaccinia Orthopoxvirus: mCherry Reporter Primary qHTS | Vaccinia virus mCherry reporter infection, fluorescence | 310,000 compounds, 0.63% hits | Potency, µM (top dose mostly 36.5 µM), without a hit: at the top dose activity change, negative = inhibition, hits mostly inhibitors; calls by dose curve; tested in A549 cells; note: potency is the fitted concentration of half-maximal effect; nearly all actives have a fitted effect of over 35% in size
VACV Venus inh: qHTS for Stage-Specific Inhibitors of Vaccinia Orthopoxvirus: Venus Reporter Primary qHTS; Vaccinia virus Venus reporter expression, fluorescence; Potency, µM (top dose mostly 36.5 µM), for inactives: top-dose activity change, negative = inhibition, actives largely listed as inhibitors; 330,000 compounds, 0.46% hits; AID 720580, 2013; calls by dose curve; tested in A549 cells; note: potency is the fitted concentration of half-maximal effect; nearly all actives have a fitted effect of over 30% in size
HCMV inh: qHTS Assay for inhibitors of the human cytomegalovirus (HCMV); HFF cells, HCMV-luciferase reporter, 72 h; hits give low values; activity change, negative = inhibition, % at 57.5 µM; 410,000 compounds, 4.5% hits; AID 1259415, 2018; in the data active = activity change below about -60%; inconclusive = no clear call, values can overlap the other calls; inactive = above about -39%
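Compounds were evaluated in HFFs infected with an HCMV luciferase reporter virus (MOI 1 PFU/cell). Luciferase in lysates collected 72 h post infection served as the replication measure.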
Sm TGR inh: qHTS Assay for the Inhibitors of Schistosoma Mansoni Peroxiredoxins; purified TGR, DTNB reduction, TNB absorbance 405 nm; Potency, µM (doses to about 114 µM), for the others: top-dose activity change, negative = inhibition, most hits filed as inhibitors; AID 485364, 2010; Schistosoma mansoni thioredoxin glutathione reductase (TGR), Q962Y6; 360,000 compounds, 3% hits; note: potency is the fitted concentration of half-maximal effect; nearly all actives have a fitted effect of over 60% in size
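TGR 20 nM + NADPH 100 uM (dispensed conc.), cpd preinc 15 min RT; start with NADPH (500 uM addition) then DTNB (15 mM addition). Kinetic TNB absorbance, 405 nm filter. Four-parameter Hill fit across titration.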
Starred values were filed as active, the others as inactive; [ ] = another dose, or the depositor's remark. Unless noted, calls come from the whole dose curve; as a rule, active = well fitted curve in the direction sought with a large enough effect; inconclusive = small, poorly fitted or top-dose-only effect, or another doubt; inactive = no such curve, though single readings can be large; an effect the other way counts as inactive or inconclusive. % is set by controls: 0 for no effect and ±100 for the full control effect.

What do the screens show for `COC(=O)COc1c(/C=C\c2nc(O)c([N+](=O)[O-])c(=O)[nH]2)cccc1OC`?
FMDV antiviral: 3.8%; HCV inhibitor: 13.3%; HCMV inh: 7.0; Sm TGR inh: inconclusive

How did CC(C)C(NS(=O)(=O)c1cccs1)C(=O)NCc1ccccc1Cl (stereo not drawn) do in these assays?
FMDV antiviral: -14.4%; HCV inhibitor: -13.0%; VACV mCherry inh: inactive; VACV Venus inh: -13.4%; HCMV inh: -32.6; Sm TGR inh: 22.8%

What do the screens show for `S=c1[nH]nc(-c2ccncc2)n1/N=C/C=C/c1ccco1`?
FMDV antiviral: -16.6%; HCV inhibitor: 1.8%; HCMV inh: inconclusive; Sm TGR inh: 22.4µM*

Results for CCc1ccc(-n2c(C)cc(/C=N/NC(=O)c3ccncc3)c2C)cc1 ?
FMDV antiviral: -16.5%; HCV inhibitor: inconclusive; HCMV inh: -79.0*

How did Cc1nc2c(sc3nc4c(cc32)COC(C)(C)C4)c(=O)n1CC(=O)NCc1ccco1 do in these assays?
FMDV antiviral: 46.6%; HCV inhibitor: -2.5%; HCMV inh: 17.5; Sm TGR inh: 39.8µM*

How did CCCCOC(=O)Nc1nnc(-c2ccccc2OC)s1 do in these assays?
FMDV antiviral: -2.3%; HCV inhibitor: 4.0%; VACV Venus inh: 2.5%; HCMV inh: -82.9*; Sm TGR inh: -0.4%

What do the screens show for `Cc1cc(/C=C2\C(=O)NC(=O)N(Cc3ccccc3Cl)C2=O)c(C)n1-c1ccc(C(=O)O)cc1`?
FMDV antiviral: inconclusive; HCV inhibitor: 18.4%; VACV mCherry inh: -15.0%; VACV Venus inh: -6.1%; HCMV inh: -26.2; Sm TGR inh: inconclusive

Results for CN(C)CCNS(=O)(=O)c1ccc(N2CCc3ccccc32)c([N+](=O)[O-])c1 ?
FMDV antiviral: -12.0%; HCV inhibitor: 10µM*; VACV mCherry inh: inconclusive; VACV Venus inh: -10.4%; HCMV inh: -13.0; Sm TGR inh: -16.9%

Results for COc1ccc(-c2[nH]ncc2/C=C(/C#N)C(=O)NC2CCCCC2)cc1 ?
FMDV antiviral: inconclusive; HCV inhibitor: 12.6µM*; VACV mCherry inh: -20.3%; VACV Venus inh: -16.3%; HCMV inh: -33.9; Sm TGR inh: 17.1%

What do the screens show for `NC(=O)c1sc2nnc(-c3ccccc3)c(-c3ccccc3)c2c1N`?
FMDV antiviral: inconclusive; HCV inhibitor: -15.8%; VACV mCherry inh: -2.0%; VACV Venus inh: -16.9%; HCMV inh: inconclusive; Sm TGR inh: 6.8%

How did CN1CCc2c(c3c(n2C)CCN(C)C3c2ccc(F)cc2)C1c1ccc(F)cc1 (stereo not drawn) do in these assays?
FMDV antiviral: -0.7%; HCV inhibitor: -0.1%; VACV mCherry inh: -10.6%; VACV Venus inh: -5.0%; HCMV inh: 2.7; Sm TGR inh: inconclusive

How did CCN(CC(=O)NCc1cccs1)C(=O)CCCOc1ccc(C(C)(C)C)cc1 do in these assays?
FMDV antiviral: -19.3%; HCV inhibitor: inconclusive; VACV mCherry inh: -7.2%; VACV Venus inh: -17.9%; HCMV inh: -104.8*; Sm TGR inh: 1.6%

Results for COc1ccc(CN(C(=O)c2ccco2)c2ccccc2)cc1 ?
FMDV antiviral: -29.9%; HCV inhibitor: 0.3%; VACV Venus inh: -8.8%; HCMV inh: 44.7; Sm TGR inh: -5.8%

Results for Cc1ccc(-n2nnnc2CNC(=O)c2ccc([N+](=O)[O-])o2)cc1C ?
FMDV antiviral: -17.9%; HCV inhibitor: 22.4µM*; VACV mCherry inh: inconclusive; VACV Venus inh: inconclusive; HCMV inh: -26.2; Sm TGR inh: inconclusive

Results for COCCCNC(=S)N1CCCN(c2nc3cc(C)ccc3cc2C#N)CC1 ?
FMDV antiviral: 5.7%; HCV inhibitor: inconclusive; HCMV inh: inconclusive

Results for C1=C(CCNc2ncnc3nc[nH]c23)CCCC1 ?
FMDV antiviral: 0.4%; HCV inhibitor: 10µM*; VACV mCherry inh: -26.4%; VACV Venus inh: -28.5%; HCMV inh: 0.7; Sm TGR inh: -12.6%
